Test results: PubChem BioAssay (Tox21)
Inconclusive results are not listed. Calls of active or inactive are those of the source. Unless noted, the call rests on the fitted dose curve.

What was measured:
[1] = Nuclear factor erythroid 2-related factor 2/antioxidant responsive element (Nrf2/ARE) small molecule agonists: qHTS cell viability counter screen in human keratinocytes (AID 1919968; active means well fitted curve in the direction sought with a large enough effect in the repeat runs; an effect the other way counts as inactive or inconclusive; further: nearly all actives have a fitted effect of over 55% in size)
Procedure, shortened: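 Seed 1,500 KeratinoSens cells per well, then incubate 5 h at 37 C/5% CO2. Add compounds in DMSO and incubate 23 h. Add CellTiter-Fluor, wait 1 h and read fluorescence.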

[2] = Nuclear factor erythroid 2-related factor 2/antioxidant responsive element (Nrf2/ARE) small molecule agonists: luciferase reporter gene qHTS assay in human keratinocytes (AID 1919969); further: nearly all actives have a fitted effect of over 35% in size
[3] = target: Gonadotropin-releasing hormone receptor (Homo sapiens) (UniProt P30968); assay: Human gonadotropin-releasing hormone receptor (GnRHR) small molecule agonists, calcium flux assay in GnRHR-HEK293 cells (AID 1920063); further: nearly all actives have a fitted effect of over 35% in size
Gonadotropin-releasing hormone receptor (Homo sapiens), sequence (P30968 whole entry, looked up): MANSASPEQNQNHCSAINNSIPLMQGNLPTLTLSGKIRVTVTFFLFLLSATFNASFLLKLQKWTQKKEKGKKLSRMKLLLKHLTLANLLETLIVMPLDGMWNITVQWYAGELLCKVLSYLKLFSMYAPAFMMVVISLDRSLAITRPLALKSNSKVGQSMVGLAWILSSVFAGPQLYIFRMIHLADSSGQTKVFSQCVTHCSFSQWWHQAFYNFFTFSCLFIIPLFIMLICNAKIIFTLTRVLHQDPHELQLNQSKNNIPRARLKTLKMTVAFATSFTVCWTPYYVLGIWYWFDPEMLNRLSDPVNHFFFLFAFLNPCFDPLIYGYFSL
Procedure, shortened: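 Cells: HEK293 stably expressing human GnRHR. Steps: overnight (18 h) culture, 1 h calcium dye loading at 37 C, compound addition, kinetic fluorescence read at 480/540 nm. Each compound tested at 15 concentrations in triplicate.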

[4] = target: KiSS-1 receptor (Homo sapiens) (UniProt Q969F8); assay: Human kisspeptin (KISS1R) small molecule agonists, calcium flux assay in KISS1R-HEK293 cells (AID 1920064; active means well fitted curve in the direction sought with a large enough effect in the repeat runs; an effect the other way counts as inactive or inconclusive)
KiSS-1 receptor (Homo sapiens), sequence (Q969F8 whole entry, looked up): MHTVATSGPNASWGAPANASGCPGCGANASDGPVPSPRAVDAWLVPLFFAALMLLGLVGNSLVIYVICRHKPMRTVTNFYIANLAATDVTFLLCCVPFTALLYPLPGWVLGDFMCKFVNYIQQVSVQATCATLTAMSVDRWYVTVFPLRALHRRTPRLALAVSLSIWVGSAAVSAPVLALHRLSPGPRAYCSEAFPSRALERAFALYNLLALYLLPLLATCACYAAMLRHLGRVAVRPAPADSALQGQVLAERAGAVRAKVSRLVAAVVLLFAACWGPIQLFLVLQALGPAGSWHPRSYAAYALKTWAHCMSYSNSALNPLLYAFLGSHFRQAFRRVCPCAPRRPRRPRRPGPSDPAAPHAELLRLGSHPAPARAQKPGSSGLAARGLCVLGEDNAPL
Procedure, shortened: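 Cells plated and incubated 18 h; dye added, 1 h at 37 C; compounds in DMSO pinned in; signal read at 480/540 nm every second for 3 min. Each compound tested at 15 concentrations in triplicate.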

[5] = G protein-coupled receptor (GPCR) small molecule agonists, calcium flux assay: HEK293 wild type cell line counter screen (AID 1920065)
Procedure, shortened: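 Counter-screen of the Tox21 10K library for non-specific calcium release: dye-loaded cells received compounds in DMSO and were monitored by kinetic fluorescence (480/540 nm, 3 min). Fifteen concentrations, run in triplicate.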

[6] = p53 small molecule agonists, cell-based qHTS assay with human liver microsomes (AID 1963577);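 further: p53 response element beta-lactamase reporter cells with liver microsomes plus NADPH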
Procedure, shortened: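 Steps: plate p53RE-bla cells, incubate 5 h at 37 C; add compound in DMSO; add microsomes (0.5 mg/mL final) and NADPH (0.5 mg/mL final); incubate 16 h at 37 C; add LiveBLAzer, 2 h RT; read fluorescence.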

[7] = p53 small molecule agonists, cell-based qHTS assay with rat liver microsomes (AID 1963578)
Procedure, shortened: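 Metabolic activation is supplied by rat liver microsomes with NADPH (each 0.5 mg/mL final). p53RE-bla cells incubate with compound 16 h at 37 C; reporter activity is measured by LiveBLAzer fluorescence.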

[8] = p53 small molecule agonists, cell-based qHTS assay with human liver microsomes: qHTS cell viability counter screen (AID 1963579); further: nearly all actives have a fitted effect of over 45% in size
Procedure, shortened: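 After the 460/530 nm beta-lactamase read, CellTiter-Glo was added to the same wells and luminescence measured after 30 min at room temperature, giving viability of p53RE-bla cells treated 16 h with compounds plus microsomes and NADPH.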

[9] = p53 small molecule agonists, cell-based qHTS assay with rat liver microsomes: qHTS cell viability counter screen (AID 1963580); further: nearly all actives have a fitted effect of over 45% in size
Procedure, shortened: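 p53RE-bla HCT-116 cells were exposed 16 h at 37 C to compounds with rat liver microsomes (0.5 mg/mL) and NADPH (0.5 mg/mL). Viability was measured in the same wells as ATP content by CellTiter-Glo luminescence.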

[10] = p53 small molecule agonists, cell-based qHTS assay: qHTS cell viability counter screen (AID 1963581); further: nearly all actives have a fitted effect of over 45% in size
Procedure, shortened: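 Cells: HCT-116 with p53 response element-driven beta-lactamase. Treatment: 16 h, 37 C, compounds in DMSO. Read: CellTiter-Glo luminescence after 30 min RT.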

[11] = p53 small molecule agonists, cell-based qHTS assay (AID 1963582; active means well fitted activation curve with a large enough effect in the signal ratio in the repeat runs, not every such curve was filed as active; the % refers to the signal ratio)
Procedure, shortened: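 Quantitative HTS in p53RE-bla cells: after a 5 h settling period, compounds delivered in DMSO were left on cells for 16 h at 37 C, and reporter induction was measured as fluorescence following 2 h substrate loading.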

[12] = target: 5-hydroxytryptamine receptor 2A (Homo sapiens) (UniProt P28223); assay: 5-hydroxytryptamine receptor 2A (HTR2A) small molecule antagonists, cell-based qHTS assay (AID 1963586); further: nearly all actives have a fitted effect of over 45% in size
5-hydroxytryptamine receptor 2A (Homo sapiens), sequence (P28223 whole entry, looked up): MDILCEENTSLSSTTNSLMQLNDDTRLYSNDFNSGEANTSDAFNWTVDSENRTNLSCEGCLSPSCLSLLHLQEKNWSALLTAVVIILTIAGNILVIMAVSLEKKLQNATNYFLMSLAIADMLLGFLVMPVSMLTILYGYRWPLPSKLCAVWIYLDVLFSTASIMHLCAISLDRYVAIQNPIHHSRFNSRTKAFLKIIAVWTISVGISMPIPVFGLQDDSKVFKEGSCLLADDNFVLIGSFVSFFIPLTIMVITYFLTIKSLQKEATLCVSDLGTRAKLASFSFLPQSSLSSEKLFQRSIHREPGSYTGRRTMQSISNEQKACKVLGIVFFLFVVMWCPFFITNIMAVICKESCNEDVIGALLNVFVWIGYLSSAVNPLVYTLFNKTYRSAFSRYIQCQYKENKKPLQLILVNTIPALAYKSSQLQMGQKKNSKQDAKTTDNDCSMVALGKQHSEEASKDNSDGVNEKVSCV
Procedure, shortened: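 Antagonist-mode intracellular calcium assay: DOI (4 nM) added after 5 min compound pre-incubation at room temperature to dye-loaded HTR2A-CHO cells. Fluorescence followed for 3 min, sampled every second.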

[13] = target: 5-hydroxytryptamine receptor 2A (Homo sapiens) (UniProt P28223); assay: 5-hydroxytryptamine receptor 2A (HTR2A) small molecule agonists, cell-based qHTS assay (AID 1963587); further: nearly all actives have a fitted effect of over 30% in size
Procedure, shortened: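 CHO cells stably expressing human HTR2A, plated 18 h, loaded with calcium dye 1 h at 37 C. Agonist mode: compounds added and intracellular calcium fluorescence recorded kinetically for 2 min at 1 sec intervals.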

[14] = target: Muscarinic acetylcholine receptor M1 (Homo sapiens) (UniProt P11229); assay: Cholinergic receptor muscarinic 1 (CHRM1) small molecule antagonists, cell-based qHTS assay (AID 1963588); further: nearly all actives have a fitted effect of over 40% in size
Muscarinic acetylcholine receptor M1 (Homo sapiens), sequence (P11229 whole entry, looked up): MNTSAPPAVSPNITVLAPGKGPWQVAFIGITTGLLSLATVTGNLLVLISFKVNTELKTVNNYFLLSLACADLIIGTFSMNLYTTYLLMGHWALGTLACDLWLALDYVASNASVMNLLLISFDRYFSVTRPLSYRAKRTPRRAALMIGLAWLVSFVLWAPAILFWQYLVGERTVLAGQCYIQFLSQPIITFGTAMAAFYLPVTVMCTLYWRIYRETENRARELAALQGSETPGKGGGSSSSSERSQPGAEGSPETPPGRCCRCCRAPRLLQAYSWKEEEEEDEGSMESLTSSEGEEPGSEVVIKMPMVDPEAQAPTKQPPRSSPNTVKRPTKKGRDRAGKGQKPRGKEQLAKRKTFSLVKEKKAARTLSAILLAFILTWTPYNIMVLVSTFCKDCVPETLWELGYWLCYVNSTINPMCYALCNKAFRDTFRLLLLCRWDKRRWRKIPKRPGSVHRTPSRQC
Procedure, shortened: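 CHRM1-CHO calcium-flux assay, antagonist mode. Cells were seeded 18 h, dye-loaded 1 h at 37 C and given compound for 5 min at RT, then acetylcholine was added at 50nM. FDSS fluorescence was read 3 min; 15 concentrations, three runs.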

[15] = target: Muscarinic acetylcholine receptor M1 (Homo sapiens) (UniProt P11229); assay: Cholinergic receptor muscarinic 1 (CHRM1) small molecule agonists, cell-based qHTS assay (AID 1963589); further: nearly all actives have a fitted effect of over 35% in size
Procedure, shortened: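 Agonist-mode qHTS in CHO cells stably carrying human muscarinic M1. Intracellular calcium is tracked by fluorescence every second after compound transfer; each compound runs at 15 concentrations in three independent runs.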

[16] = cAMP Responsive Elements (CRE) small molecule agonists, cell-based qHTS assay (AID 1963590)
Procedure, shortened: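 Agonist mode qHTS in CRE-bla HEK 293T cells: compounds dosed from DMSO for 3 h at 37 C/5% CO2, followed by LiveBLAzer B/G FRET substrate for 2 h at room temperature.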

[17] = cAMP Responsive Elements (CRE) small molecule antagonists, cell-based qHTS assay (AID 1963591; active means well fitted inhibition curve with a large enough effect in the signal ratio in the repeat runs, not every such curve was filed as active; the % refers to the signal ratio)
Procedure, shortened: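 Antagonist mode: test compounds are co-incubated with the adenylyl cyclase activator NKH477 (0.25 uM final) on CRE-bla HEK293T cells for 3 h at 37 °C, followed by LiveBLAzer substrate loading.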

[18] = target: Beta-2 adrenergic receptor (Homo sapiens) (UniProt P07550); assay: Adrenergic beta2 receptor (ADRB2) small molecule antagonists, cell-based qHTS assay (AID 1963592); further: nearly all actives have a fitted effect of over 50% in size; further: potency means the concentration at half of the fitted maximal effect; on activity change, negative = inhibition: series mostly up to about 92 µM
Beta-2 adrenergic receptor (Homo sapiens), sequence (P07550 whole entry, looked up): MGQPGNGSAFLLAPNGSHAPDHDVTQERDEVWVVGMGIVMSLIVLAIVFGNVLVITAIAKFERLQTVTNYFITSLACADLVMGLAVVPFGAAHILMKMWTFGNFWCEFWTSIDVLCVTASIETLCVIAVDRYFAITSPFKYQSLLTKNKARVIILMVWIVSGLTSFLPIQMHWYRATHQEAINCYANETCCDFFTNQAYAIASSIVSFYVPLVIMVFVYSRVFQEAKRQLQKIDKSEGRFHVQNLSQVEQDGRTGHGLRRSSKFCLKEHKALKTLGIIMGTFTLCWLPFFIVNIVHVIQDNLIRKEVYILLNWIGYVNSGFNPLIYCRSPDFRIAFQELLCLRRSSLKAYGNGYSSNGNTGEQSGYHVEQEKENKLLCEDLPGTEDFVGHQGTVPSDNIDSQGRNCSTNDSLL
Procedure, shortened: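 Cells (CHO, stable ADRB2 overexpression) incubated 18-20hr at 37C; compounds added from DMSO; agonist mix (1nM isoproterenol, 100uM IBMX, 25uM Ro-20-1724) added; 0.5hr RT; d2-cAMP and anti-cAMP-cryptate added; 1hr RT; 665/615 nm read.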

[19] = target: D(2) dopamine receptor (Homo sapiens) (UniProt P14416); assay: Dopamine D2 receptor (DRD2) small molecule agonists, cell-based qHTS assay (AID 1963594); further: nearly all actives have a fitted effect of over 35% in size
D(2) dopamine receptor (Homo sapiens), sequence (P14416 whole entry, looked up): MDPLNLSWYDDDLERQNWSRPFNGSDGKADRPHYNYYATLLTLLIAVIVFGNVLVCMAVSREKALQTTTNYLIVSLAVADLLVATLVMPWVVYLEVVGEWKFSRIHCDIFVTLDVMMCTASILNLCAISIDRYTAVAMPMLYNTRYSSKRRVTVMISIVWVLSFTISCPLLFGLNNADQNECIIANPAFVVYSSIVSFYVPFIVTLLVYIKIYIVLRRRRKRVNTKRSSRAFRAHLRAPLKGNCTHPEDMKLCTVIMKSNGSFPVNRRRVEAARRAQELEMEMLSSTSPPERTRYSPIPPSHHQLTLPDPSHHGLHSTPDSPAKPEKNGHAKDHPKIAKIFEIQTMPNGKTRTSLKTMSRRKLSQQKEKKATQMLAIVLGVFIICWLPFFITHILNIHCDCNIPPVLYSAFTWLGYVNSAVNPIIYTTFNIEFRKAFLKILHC
Procedure, shortened: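 HEK293 cells stably expressing human DRD2, pre-treated with PDE inhibitor Ro20-1724 (0.1 mM final) and compound 10 min at room temperature, then stimulated with NKH477 (200nM […]) for 30 min. cAMP read by HTRF (665/620 nm).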

[20] = target: D(2) dopamine receptor (Homo sapiens) (UniProt P14416); assay: Dopamine D2 receptor (DRD2) small molecule antagonists, cell-based qHTS assay (AID 1963595; active means well fitted inhibition curve with a large enough effect in the signal ratio in the repeat runs, with a control signal flat; the % refers to the signal ratio)
Procedure, shortened: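 HEK293 cells stably expressing DRD2 were preincubated with 0.1 mM Ro20-1724, then with compound for 10 min at room temperature. Cells were stimulated with 200 nM NKH477 plus 12 nM quinpirole for 30 min, and cAMP was read by HTRF.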
On the % scale 0 is the no-effect control and ±100 the full control effect.

CC(C)(C)NCC(O)COc1ccccc1OCC1CCCO1 (stereo unspecified)
inactive: Potency [1] | Potency [2] | Potency [3] | Potency [4] | Potency [5] | Potency [6] | Potency [7] | Potency [8] | Potency [9] | Potency [10] | Potency [11] | Potency [12] | Potency [13] | Potency [14] | Potency [15] | Potency [16] | Potency [17] | Potency [19] | Potency [20]
active: Potency [18] 26.6 nM

Nc1cc(S(=O)(=O)O)ccc1S(=O)(=O)O
inactive: Potency [1] | Potency [2] | Potency [3] | Potency [4] | Potency [5] | Potency [6] | Potency [7] | Potency [8] | Potency [9] | Potency [10] | Potency [11] | Potency [12] | Potency [13] | Potency [14] | Potency [15] | Potency [16] | Potency [17] | Potency [18] | Potency [19] | Potency [20]

NC(=S)Nc1cccc2ccccc12
inactive: activity change, negative = cytotoxicity [1] -1.52% [at 8.39 µM] | activity, positive = activation [2] -4.89% [at 8.39 µM] | activity change [3] 0.074% [at 5.22 µM, hits give high values] | activation [4] 6.64% [at 6.97 µM] | activation [5] -0.659% [at 5.23 µM] | activation [6] 6% [at 5.99 µM] | activation [7] 0.459% [at 5.99 µM] | activity change, negative = cytotoxicity [8] 3.12% [at 5.99 µM] | activity change, negative = cytotoxicity [9] 8.96% [at 5.99 µM] | activity change, negative = cytotoxicity [10] 19.8% [at 5.99 µM] | activation [11] -2.75% [at 5.99 µM] | activity, negative = inhibition [12] 12.8% [at 5.62 µM] | activation [13] 1.75% [at 7.02 µM] | activity, negative = inhibition [14] -5.9% [at 5.58 µM] | activation [15] 0.152% [at 6.97 µM] | activation [16] -1.04% [at 8.39 µM] | activity change, negative = inhibition [17] 1.21% [at 8.39 µM] | activity change, negative = inhibition [18] -15.5% [at 8.39 µM] | activation [19] 2.03% [at 8.39 µM] | activity change, negative = inhibition [20] -0.294% [at 8.38 µM]

CN1N=C(C(N)=O)CCC1=O
inactive: Potency [1] | Potency [2] | Potency [3] | Potency [4] | Potency [5] | Potency [6] | Potency [7] | Potency [8] | Potency [9] | Potency [10] | Potency [11] | Potency [12] | Potency [13] | Potency [14] | Potency [15] | Potency [16] | Potency [17] | Potency [18] | Potency [19] | Potency [20]

F[Si-2](F)(F)(F)(F)F
inactive: Potency [1] | Potency [2] | Potency [3] | Potency [4] | Potency [5] | Potency [6] | Potency [7] | Potency [8] | Potency [9] | Potency [10] | Potency [11] | Potency [12] | Potency [13] | Potency [14] | Potency [15] | Potency [16] | Potency [17] | Potency [18] | Potency [19] | Potency [20]

CC(C)NC(=O)c1ccccc1N
inactive: Potency [1] | Potency [2] | Potency [3] | Potency [4] | Potency [5] | Potency [6] | Potency [7] | Potency [8] | Potency [9] | Potency [10] | Potency [11] | Potency [12] | Potency [13] | Potency [14] | Potency [15] | Potency [16] | Potency [17] | Potency [18] | Potency [19] | Potency [20]

CC1(C)COCN1
inactive: Potency [1] | Potency [2] | Potency [3] | Potency [4] | Potency [5] | Potency [6] | Potency [7] | Potency [8] | Potency [9] | Potency [10] | Potency [11] | Potency [12] | Potency [13] | Potency [14] | Potency [15] | Potency [16] | Potency [17] | Potency [18] | Potency [19] | Potency [20]

C/C=C/C(=O)CCCC
inactive: Potency [1] | Potency [2] | Potency [3] | Potency [4] | Potency [5] | Potency [6] | Potency [7] | Potency [8] | Potency [9] | Potency [10] | Potency [11] | Potency [12] | Potency [13] | Potency [14] | Potency [15] | Potency [16] | Potency [17] | Potency [18] | Potency [19] | Potency [20]

C=CC(C)(O)CC/C=C(/C)CCC=C(C)C (stereo unspecified)
inactive: Potency [1] | Potency [2] | Potency [3] | Potency [4] | Potency [5] | Potency [6] | Potency [7] | Potency [8] | Potency [9] | Potency [10] | Potency [11] | Potency [12] | Potency [13] | Potency [14] | Potency [15] | Potency [16] | Potency [17] | Potency [19] | Potency [20]

CC(=O)c1ccccc1O
inactive: Potency [1] | Potency [2] | Potency [3] | Potency [4] | Potency [5] | Potency [6] | Potency [7] | Potency [8] | Potency [9] | Potency [10] | Potency [11] | Potency [12] | Potency [13] | Potency [14] | Potency [15] | Potency [16] | Potency [17] | Potency [19] | Potency [20]

CCc1cccc(CC)c1NC(=O)C(=O)O
inactive: Potency [1] | Potency [2] | Potency [3] | Potency [4] | Potency [5] | Potency [6] | Potency [7] | Potency [8] | Potency [9] | Potency [10] | Potency [11] | Potency [12] | Potency [13] | Potency [14] | Potency [15] | Potency [16] | Potency [18] | Potency [19] | Potency [20]

O=C(O)c1ccc([N+](=O)[O-])cc1
inactive: Potency [1] | Potency [2] | Potency [3] | Potency [4] | Potency [5] | Potency [6] | Potency [7] | Potency [8] | Potency [9] | Potency [10] | Potency [11] | Potency [12] | Potency [13] | Potency [14] | Potency [15] | Potency [16] | Potency [18] | Potency [19] | Potency [20]
